Test results from PubChem BioAssay (NCI).
About 83,000 compounds went through this panel and 20% of them were active in at least one assay; those are over-represented in the sample as a whole.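 Percent growth is the endpoint: 0 to 100 indicates growth inhibition (40 means 60% inhibition), 0 means no net growth, and negative values indicate cell death.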 Active and inactive are the calls of the source.

System: SK-MEL-2 melanoma
Test: NCI-60 one-dose screen, 48 h (100 = growth as untreated, 0 = no growth, -100 = all killed)
Conditions: 10 µM unless noted
Experimental: Growth inhibition of the SK-MEL-2 human tumor cell line is measured as a screen for anti-cancer activity. Cells are grown in 96 well plates and exposed to the test compound for 48 hours. Compounds are tested at a single concentration, which is 10^-5 M for most compounds. The reported endpoint is percent growth (GI% or GIPRCNT), where numbers from 0 - 100% represent growth inhibition, and numbers from -100% - 0 represent cell death. For example, a value of 40 represents 60% growth inhibition. A value of 0 means no net growth occurred over the course of the experiment. A value of -40 indicates 40% of cells at the beginning of the experiment died by the end of the experiment. A value of -100 means all cells are dead at the end of the experiment.
NCI-60 Human Tumor Cell Lines Screen was performed using the standard one-dose NCI protocol, which is described in more detail at https://dtp.cancer.gov/discovery_development/nci-60/default.htm.
Compounds with GIPRCNT values below 10 were considered active. Activity score was based on GIPRCNT using the following formula: […]
Score is 0 for GIPRCNT values of 100 or above, 50 for GIPRCNT values of 0, and 100 for GIPRCNT values of -100.

| SMILES | growth |
| --- | --- |
| Cc1cc(C)c(C#N)c(Sc2nc(C)c([N+](=O)[O-])c(C)c2C#N)n1 | 69.4% (inactive) |
| COc1ccc(/C=C2/C(=O)ON=C2C)cc1 | 96% (inactive) |
| Cc1cccc2c(N)c3ccccc3nc12 | -28.5% (active) |
| CC1C(c2ccccc2)OCCN1C(=S)Nc1ccc(S(=O)(=O)N2CCCCC2)cc1 (stereo not given) | 104% (inactive) |
| CC12CCC(O)CC1=CCC1C2CCC2(C)C3=NN=CC3CC12 (stereo not given) | 118% (inactive) |
| CC(/C=N/NC(N)=S)Cc1ccc(C(C)C)cc1 (stereo not given) | 54.4% (inactive) |
| COc1cc(NCc2ccc3nc(N)nc(N)c3c2C)cc(OC)c1OC (tested in a mixture with another compound) | 61.8% (inactive) |
| Clc1ccccc1C(c1ccccc1)(c1ccccc1)n1ccnc1 | 48.3% (inactive) |
| CCc1cccc(CC)c1N1C(=O)C=CC1=O | 107% (inactive) |
| CC(=O)Nc1ccc(C(=O)CCl)cc1 | 96.6% (inactive) |
| O=[N+]([O-])c1ccc([I+]c2ccccc2)cc1 | -17.9% (active) |
| COc1cc(/C=C/c2ccnc3ccccc23)cc(OC)c1OC | 12.2% (inactive) |
| O=C1CSC(=S)N1Cc1cccnc1 | 85.8% (inactive) |
| NC(=S)Nc1ccc2c(c1)Cc1ccccc1-2 | 89.6% (inactive) |
| CCCCCCCCCCCCN1C(C)=CS/C1=C\C=C\c1scc(C)[n+]1CCCCCCCCCCCC | 1.51% (active) |
| Cc1cc(C(=C2C=CC(=Nc3ccccc3)C=C2)c2ccc(Nc3ccccc3)cc2)ccc1N | -87.4% (active) |
| CCOc1ccc(Nc2nc3c(s2)C(=O)c2ccccc2C3=O)cc1 | 101% (inactive) |
| Oc1c(C(Nc2ccccc2)c2ccccc2)ccc2cccnc12 (stereo not given) | 48% (inactive) |
| N#CC(=C1SCS1)[N+](=O)[O-] | 19.2% (inactive) |
| CCNc1nnnn1CC | 122% (inactive) |

| SMILES | growth |
| --- | --- |
| CN=C(N)N/N=C(\C)c1ccc2c(c1)Cc1ccccc1-2 | -51.8% (active) |
| O=[N+]([O-])C=C(c1ccccc1)c1ccccc1 | 95.5% (inactive) |
| CC(=O)c1ccc2c(c1)CCc1ccccc1-2 | 110% (inactive) |
| COc1ccc2nc3cc(Cl)ccc3c(NCCCCCN3CCCCC3)c2c1 | -71.8% (active) |
| CCCCC(C=O)(C=C=C(C)C)CC (stereo not given) | 111% (inactive) |
| Cc1cc(C)c([I+]c2c(C)cc(C)cc2C)c(C)c1 | -44.1% (active) |
| NC(=S)N/N=C/c1ncccc1O | 103% (inactive) |
| COC(=O)c1ccc(=O)c2nc3/c(=C/O)c(O)cc(=O)c3[nH]c12 | -7.27% (active) |
| O=C1C=CC(O)=CC1=P(c1ccccc1)(c1ccccc1)c1ccccc1 | 82.6% (inactive) |
| COc1cc(OC)c(/C=C/c2c3ccccc3cc[n+]2C)c(OC)c1 | 20.4% (inactive) |
| Nc1nc2ncc(CNc3ccc(C(=O)NC(CCC(=O)NC(CCC(=O)NC(CCC(=O)NC(CCC(=O)NC(CCC(=O)O)C(=O)O)C(=O)O)C(=O)O)C(=O)O)C(=O)O)cc3)nc2c(=O)[nH]1 (stereo not given) | 118% (inactive) |
| Nc1ccc(-c2ccc(N)c(S(=O)(=O)O)c2)cc1S(=O)(=O)O | 127% (inactive) |
| Cc1onc(-c2ccccc2)c1C(=O)N/N=C/c1cc(Cl)cc(Cl)c1O | 37.7% (inactive) |
| O=C1C(=O)c2cccnc2-c2ncccc21 | -11.1% (active) |
| S=c1[nH]c2cc(Cl)ccc2s1 | 100% (inactive) |
| S=C1SCN(Cc2cccs2)CN1Cc1cccs1 | 99% (inactive) |
| O=C(/C=C/c1ccccc1)c1ccccc1O | 98.6% (inactive) |
| CCCCCCN(CCCCCC)CCCNc1nccc2ccccc12 | 21.4% (inactive) |
| Cc1cc2cccnc2c2ncccc12 | 6.1% (active) |
| COc1ccc(C(OCC2OC(n3ccc(NC(=O)c4ccccc4)nc3=O)C(O)C2O)(c2ccccc2)c2ccccc2)cc1 (stereo not given) | 90.1% (inactive) |
